According to PMC11062922 (Nature Chemical Biology, 2023):
Read-outs that look alike come from different tables or passages of the source.

Experiments:
Parameters in all cases: species or system human, MV4-11 + K-562 + COLO205 + SK-N-BE2 + OVCAR-8
[1] = test system: ACAD8; settings: read-out: apparent Kd; compound concentrations: 100 nM and 1000 nM (sheet 'Samples'), CATDS: 3.4609202589527301E-3; n = 1
[2] = test system: BMPR2; settings: read-out: apparent Kd; compound concentrations: 100 nM and 1000 nM (sheet 'Samples'), CATDS: 4.3596889964012502E-3; n = 1
[3] = test system: CAMK2D; settings: read-out: apparent Kd, compound concentrations: 100 nM and 1000 nM (sheet 'Samples'), n = 1
[4] = test system: CSNK1G3; settings: read-out: apparent Kd; compound concentrations: 100 nM and 1000 nM (sheet 'Samples'), CATDS: 4.4654853896455996E-3; n = 1
[5] = test system: DCTPP1; settings: read-out: apparent Kd; compound concentrations: 100 nM and 1000 nM (sheet 'Samples'), CATDS: 4.22997641527893E-3; n = 1
[6] = test system: DDR2; settings: read-out: apparent Kd, compound concentrations: 100 nM and 1000 nM (sheet 'Samples'), n = 1
[7] = test system: EGFR; settings: read-out: apparent Kd, n = 1
[8] = test system: ERN1; settings: read-out: apparent Kd, compound concentrations: 100 nM and 1000 nM (sheet 'Samples'), n = 1
[9] = test system: LIMK1; settings: read-out: apparent Kd, compound concentrations: 100 nM and 1000 nM (sheet 'Samples'), n = 1
[10] = test system: MAP2K6; settings: read-out: apparent Kd; compound concentrations: 100 nM and 1000 nM (sheet 'Samples'), CATDS: 4.6544489898713796E-3; n = 1
[11] = test system: MET; settings: read-out: apparent Kd, n = 1
[12] = test system: MST1R; settings: read-out: apparent Kd; compound concentrations: 100 nM and 1000 nM (sheet 'Samples'), CATDS: 4.6001362310290703E-3; n = 1
[13] = test system: NEK3; settings: read-out: apparent Kd, n = 1
[14] = test system: SIK3; settings: read-out: apparent Kd, compound concentrations: 100 nM and 1000 nM (sheet 'Samples'), n = 1
[15] = test system: TAOK3; settings: read-out: apparent Kd; compound concentrations: 100 nM and 1000 nM (sheet 'Samples'), CATDS: 4.5729665408397397E-3; n = 1
[16] = test system: TBK1; settings: read-out: apparent Kd, n = 1
[17] = test system: VDAC3; settings: read-out: apparent Kd, compound concentrations: 100 nM and 1000 nM (sheet 'Samples'), n = 1
[18] = test system: CAMK4; settings: read-out: apparent Kd; compound concentrations: 100 nM and 1000 nM (sheet 'Samples'), CATDS: 7.8205742217562803E-3; n = 1
[19] = test system: PRKX;PRKY; settings: read-out: apparent Kd, n = 1
[20] = test system: COX5A; settings: read-out: apparent Kd, compound concentrations: 100 nM and 1000 nM (sheet 'Samples'), n = 1
[21] = compound concentrations:100 nM and 1000 nM (sheet 'Samples')

## Cn1ncc2c(N)ncnc21 [SKF-18267]
[1]
  potency estimated from few doses: 2010 nM
[2]
  potency estimated from few doses: 1090 nM
[3]; CATDS: 7.0756718203265796E-3
  potency estimated from few doses: 441 nM
[4]
  potency estimated from few doses: 1030 nM
[5]
  potency estimated from few doses: 1170 nM
[6]; CATDS: 4.5419231694641699E-3
  potency estimated from few doses: 994 nM
[7]; compound concentrations: 100 nM and 1000 nM (sheet 'Samples'), CATDS: 3.5324220214717501E-3
  potency estimated from few doses: 1890 nM
[8]; CATDS: 4.2148373609633104E-3
  potency estimated from few doses: 1180 nM
[9]; CATDS: 4.4629455520233396E-3
  potency estimated from few doses: 1030 nM
[10]
  potency estimated from few doses: 943 nM
[11]; compound concentrations: 100 nM and 1000 nM (sheet 'Samples'), CATDS: 4.2018834707484203E-3
  potency estimated from few doses: 1190 nM
[12]
  potency estimated from few doses: 967 nM
[13]; compound concentrations: 100 nM and 1000 nM (sheet 'Samples'), CATDS: 4.0159133314047798E-3
  potency estimated from few doses: 1320 nM
[14]; CATDS: 3.59529212961178E-3
  potency estimated from few doses: 1790 nM
[15]
  potency estimated from few doses: 979 nM
[16]; compound concentrations: 100 nM and 1000 nM (sheet 'Samples'), CATDS: 5.0307170658674197E-3
  potency estimated from few doses: 804 nM
[17]; CATDS: 4.6944952504306397E-3
  potency estimated from few doses: 926 nM

## COc1ccc(Nc2ncc(C#N)c(Nc3ccccc3C(N)=O)n2)cc1N1CCN(C)CC1.Cl [GSK1558669A]
[6]; CATDS: 6.40385177631159E-3
  potency estimated from few doses: 1140 nM
[8]; CATDS: 5.84806980625629E-3
  potency estimated from few doses: 2140 nM
[9]; CATDS: 6.2092464562502302E-3
  potency estimated from few doses: 1380 nM
[11]; compound concentrations: 100 nM and 1000 nM (sheet 'Samples'), CATDS: 6.0762727664259702E-3
  potency estimated from few doses: 1600 nM
[14]; CATDS: 6.59336570259887E-3
  potency estimated from few doses: 968 nM
[16]; compound concentrations: 100 nM and 1000 nM (sheet 'Samples'), CATDS: 1.0324038658374401E-2
  potency estimated from few doses: 172 nM

## CCOC(=O)N1CCC(n2cnc(-c3ccc(F)cc3)c2-c2ccnc(N)n2)CC1 [SB-219952]
[18]
  potency estimated from few doses: 1850 nM
[6]; CATDS: 9.5517965767772696E-3
  potency estimated from few doses: 979 nM
[8]; CATDS: 7.4915709296516997E-3
  potency estimated from few doses: 2200 nM

## Cc1ccc(Nc2ccnc(Nc3ccc4c(c3)CS(=O)(=O)C4)n2)cc1O.Cl [GW579362A]
[3]; CATDS: 4.2472769063291602E-2
  potency estimated from few doses: 502 nM

## CN(c1ccc(NC(=O)Nc2cccc(Cl)c2)cc1)c1ccnc(N)n1.Cl [GW830707A]
[19]; compound concentrations: 100 nM and 1000 nM (sheet 'Samples'), CATDS: 1.5379195282256401E-2
  potency estimated from few doses: 134 nM

## O=C1N=C(NCCc2ccc(Cl)cc2)S/C1=C\c1ccc2ncccc2c1 [RO4498479-000]
[7]; compound concentrations: 100 nM and 1000 nM (sheet 'Samples'), CATDS: 6.9080879323699202E-3
  potency estimated from few doses: 1730 nM

## CCn1c(-c2nonc2N)nc2c(C#CC(C)(C)O)nc(OCCNC)cc21.Cl [GSK949675A]
[19]; [21]
  potency estimated from few doses: 355 nM

## CN(c1ccc(NC(=O)N2CCN(CCCN3CCOCC3)CC2)cc1)c1ccnc(Nc2ccc(CS(C)(=O)=O)cc2)n1.Cl [GW830899A]
[3]; CATDS: 3.7668858732559402E-2
  potency estimated from few doses: 430 nM
[7]; compound concentrations: 100 nM and 1000 nM (sheet 'Samples'), CATDS: 1.7872150639672801E-2
  potency estimated from few doses: 2150 nM

## CNC(=O)c1ccccc1Nc1nc(Nc2ccc(N3CCOCC3)cc2)ncc1Cl.Cl [GSK1576028A]
[7]; [21]
  potency estimated from few doses: 580 nM
[11]; [21]
  potency estimated from few doses: 68.1 nM
[16]; [21]
  potency estimated from few doses: 395 nM

## CN(C)CC(O)COc1ccc(Nc2nccc(-c3cnn4nc(N5CCOCC5)ccc34)n2)cc1 (stereo not shown) [GW767488X]
[13]; [21]
  potency estimated from few doses: 467 nM

## COC(=O)c1cccc(NC(=O)NC2CCN(c3ccnc(Nc4cc(OC)c(OC)c(OC)c4)n3)C2)c1 (stereo not shown) [GSK1379767A]
[17]; CATDS: 0.107496122866376
  potency estimated from few doses: 1480 nM

## CCN(CC)Cc1ccc(Nc2nccc(-c3cnn4ncccc34)n2)cc1 [GW780056X]
[3]; CATDS: 2.8805291945328802E-2
  potency estimated from few doses: 472 nM

## Cc1ccccc1C1=C(c2cn(C)c3ccccc23)C(=O)NC1=O [RO0317612-000]
[20]; CATDS: 0.16821535460753201
  potency estimated from few doses: 767 nM

## Cc1cc(-c2ccnc(Nc3cccc(C#N)c3)n2)cc(C)c1O [GSK1440913A]
[20]; CATDS: 8.0504484678198804E-2
  potency estimated from few doses: 1300 nM
